PubChem BioAssay AID504656 (National Center for Advancing Translational Sciences (NCATS), 2011)
The source made the active and inactive calls.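 Rule for the calls: active = any inhibition of parasite growth seen in the dose series, which yields a fitted potency; inactive = compounds showing no inhibition.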

Experiment: Inhibitors of Cruzain: Trypanosoma Cruzi Growth Inhibition Assay
Conditions: T. cruzi in NIH/3T3, beta-gal CPRG absorbance, 4 d
Source text: Cruzain is a cysteine protease from the tropical parasite Trypanosoma cruzi. This assay protocol is for testing followup compounds for T. Cruzi growth inhibition. See following references for additional details: Jadhav A, et al. J Med Chem. 2010 Jan 14;53(1):37-51. Mott BT, et al. J Med Chem. 2010 Jan 14;53(1):52-60. Ferreira, et al. J Med Chem. 2010 Jul 8;53(13):4891-905. Bettiol E, et al. PLoS Negl Trop Dis. 2009;3(2):e384. Assay Provider: Shoichet, Brian; University of California, San Francisco and Ana Rodriguez, New York University School of Medicine. Screening Center PI: Austin, C.P. Screening Center: NIH Chemical Genomics Center [NCGC]
NIH/3T3 cells and parasites were harvested, washed once and resuspended in DMEM supplemented with 2% FBS and Pen-Strep-Glut. […] Different numbers of NIH/3T3 cells were seeded in 96-well plates. After 3 h, compounds were added at the indicated concentrations and mixed by pipetting. BZN tablets (Rochagan, Roche) dissolved in DMSO and 4uM Amphotericin B solution (Sigma-Aldrich) were used as positive controls. Different numbers of T. cruzi parasites were added in a final volume of 200 ul/well. […] Plates were incubated at 37 degrees C for 4 h and absorbance was read at 590 nm using a Tecan Spectra Mini plate reader. […] The IC50 was determined as the concentration at which the activity (absorbance) was half that in the absence of compound. […]

Row | SMILES | Potency
1 | Cc1ccc(OCCn2c(CCNC(=O)C3CCCCC3)nc3ccccc32)cc1 | 64 µM (active)
